About 79,000 compounds went through this panel and 15% of them were active in at least one assay; those are over-represented in the sample as a whole. Calls of active or inactive are those of the source. Cut-off read from the data, not from the text of the source: active = growth inhibition above about 70%; inactive = the rest.
Assays:
[1] = NCI Yeast Anticancer Drug Screen. Data for the wt1 strain (AID 149);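 note: 0% = growth of vehicle-treated wt1 cultures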; conditions: S. cerevisiae wt1 strain (SPY 50644) growth inhibition, hits give high values
Outline: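 Yeast wt1 strain exposed to compounds; growth inhibition measured relative to vehicle-treated controls.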

[2] = NCI Yeast Anticancer Drug Screen. Data for the rad50EPP+ strain (AID 151);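 note: 0% = growth of vehicle-treated control cultures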; conditions: S. cerevisiae rad50 mutant strain, hits give high values
Outline: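 Strain rad50EPP+; compound exposure; % growth inhibition vs vehicle.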

[3] = NCI Yeast Anticancer Drug Screen. Data for the mgt1 strain (AID 153); conditions: S. cerevisiae mgt1 mutant growth inhibition, hits give high values
Outline: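 Read-out: yeast growth inhibition vs vehicle control. Strain mgt1, drawn from a panel altered in DNA damage repair or cell cycle control.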

[4] = NCI Yeast Anticancer Drug Screen. Data for the rad50 strain (AID 155);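 note: 0% = growth of vehicle-only cultures of the same strain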; conditions: S. cerevisiae rad50 strain growth inhibition, hits give high values
Outline: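 Yeast carrying a defined DNA repair defect were exposed to test compounds, and growth was compared with vehicle-treated controls to give percent inhibition.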

[5] = NCI Yeast Anticancer Drug Screen. Data for the mec2-1 strain (AID 157); conditions: S. cerevisiae mec2-1 strain, hits give high values
Outline: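 Cells of the genetically defined mec2-1 yeast strain are incubated with test compound. Inhibition of growth is calculated against vehicle-treated controls.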

[6] = NCI Yeast Anticancer Drug Screen. Data for the rad14 strain (AID 159);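 note: 0% = growth of vehicle-treated control cultures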; conditions: S. cerevisiae rad14 strain growth inhibition, hits give high values
Outline: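 Yeast cells carrying a defined DNA-repair defect were exposed to compounds, and growth inhibition was calculated relative to vehicle-treated control cultures.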

[7] = NCI Yeast Anticancer Drug Screen. Data for the sgs1 mgt1 strain (AID 161);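 note: 0% = growth of cultures given vehicle only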; conditions: S. cerevisiae sgs1 mgt1 strain, hits give high values
Outline: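 Read-out: growth inhibition vs vehicle controls. Cells: mutant yeast strain deficient in DNA damage repair.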

[8] = NCI Yeast Anticancer Drug Screen. Data for the CLN2oe strain (AID 163);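 note: 0% = growth of vehicle-only control cultures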; conditions: S. cerevisiae CLN2oe strain, hits give high values
Outline: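 Strain altered in cell-cycle control, incubated with compound; growth compared to solvent-treated controls.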

[9] = NCI Yeast Anticancer Drug Screen. Data for the bub3 strain (AID 167); conditions: S. cerevisiae bub3 mutant strain, hits give high values
Outline: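 Compounds were applied to a genetically altered yeast strain carrying a cell-cycle control defect. Growth inhibition was scored against vehicle-treated controls.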

[10] = NCI Yeast Anticancer Drug Screen. Data for the wt2 strain (AID 169);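 note: 0% = growth of vehicle-treated yeast cultures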; conditions: S. cerevisiae wt2 strain growth inhibition, hits give high values
Outline: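 Steps: yeast strain treated with compound; growth recorded; inhibition calculated relative to cultures given vehicle alone.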

[11] = NCI Yeast Anticancer Drug Screen. Data for the sgs1 strain (AID 173);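 note: 0% = growth of vehicle-only control cultures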; conditions: S. cerevisiae sgs1 mutant, hits give high values
Outline: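 Inhibition of yeast growth served as the measure. The mutant strain was treated with each compound, and growth was normalised to cultures receiving vehicle alone.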

[12] = NCI Yeast Anticancer Drug Screen. Data for the mlh1 rad18 strain (AID 175); conditions: S. cerevisiae mlh1 rad18 strain growth inhibition, hits give high values
Outline: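 Compound-treated yeast growth, normalised to vehicle controls. Strain bears defined DNA repair mutations.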

[13] = at 5.0 µM (retest, dose inferred, filed as 0.5)
[14] = at 50.0 µM (retest, dose inferred, filed as 5.0)

Measured: growth inhibition

CC(=O)Nc1ccc(/C=C(\C#N)c2ccc(C)cc2)cc1
inactive: [1]; at 1.2 µM 0% | [1]; at 3.7 µM -2% | [1]; at 11.0 µM -6% | [1]; at 33.0 µM -6% | [1]; at 100.0 µM 1% | [2]; at 1.2 µM -11% | [2]; at 3.7 µM -20% | [2]; at 11.0 µM -18% | [2]; at 33.0 µM -8% | [2]; at 100.0 µM -5% | [3]; at 1.2 µM -6% | [3]; at 3.7 µM -16% | [3]; at 11.0 µM -17% | [3]; at 33.0 µM -10% | [3]; at 100.0 µM -13% | [4]; at 1.2 µM -25% | [4]; at 3.7 µM -23% | [4]; [13] 30% | [4]; at 11.0 µM -23% | [4]; at 33.0 µM -13% | [4]; at 50.0 µM 28.4% | [4]; at 100.0 µM -1% | [5]; at 1.2 µM -16% | [5]; at 3.7 µM -23% | [5]; [13] 40% | [5]; at 11.0 µM -22% | [5]; at 33.0 µM -33% | [5]; at 50.0 µM 18.7% | [5]; at 100.0 µM -30% | [6]; at 1.2 µM 1% | [6]; at 3.7 µM -9% | [6]; at 11.0 µM -5% | [6]; at 33.0 µM 4% | [6]; at 100.0 µM 1% | [7]; [13] -12% | [7]; [14] 45% | [7]; at 50.0 µM 24.6% | [8]; at 1.2 µM -3% | [8]; at 3.7 µM -1% | [8]; at 11.0 µM -3% | [8]; at 33.0 µM 8% | [8]; at 100.0 µM 20% | [9]; at 1.2 µM -27% | [9]; at 3.7 µM -21% | [9]; [13] -11% | [9]; at 11.0 µM -12% | [9]; at 33.0 µM 7% | [9]; [14] 39% | [9]; at 50.0 µM 63.7% | [9]; at 100.0 µM -16% | [10]; at 1.2 µM -1% | [10]; at 3.7 µM 9% | [10]; at 11.0 µM 6% | [10]; at 33.0 µM 5% | [10]; at 100.0 µM 0% | [11]; at 1.2 µM -21% | [11]; at 3.7 µM -19% | [11]; at 11.0 µM -23% | [11]; at 33.0 µM -13% | [11]; at 100.0 µM -17% | [12]; [13] 34% | [12]; at 50.0 µM 24.6%
active: [4]; [14] 93% | [5]; [14] 95% | [12]; [14] 97%

— PubChem BioAssay (NCI)
